Measurements: PubChem BioAssay AID1159580 (chemical genetic matrix, 2015)
The campaign covered roughly 5,500 compounds. About 2,000 (36%) were called active. Another 18% or so got no clear call; they are omitted. No stated cut-off is given here; in the data, active means normalized growth mostly below about 0.91 (no sharp cut-off); inconclusive means no clear call, values can overlap the other calls; inactive means mostly above about 0.92. Some of the results follow.

Experiment: chemical genetic growth profiling, strain panel (AID 1159580);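 further: tested at 20 µM; growth read once vehicle control cultures reached saturation at 30 °C; 1 = growth at the plate median or of vehicle wells; lower values mean less growth of the strain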
Conditions: S. cerevisiae deletion strains, growth OD

Measured: normalized growth

CC(=O)OC1CC2C(C)(C)CCCC2(C)C2CCC3(C)C(c4ccoc4)OC(=O)C4OC43C12C (stereo not drawn)
inactive: locus YAL013W, strain DEP1, active compounds read low 0.993 | locus YBR021W, strain FUR4, active compounds read low 0.981 | locus YBR229C, strain ROT2, active compounds read low 0.995 | locus YCL029C, strain bik1, active compounds read low 1.02 | locus YDL035C, strain GPR1, active compounds read low 0.975 | locus YDL074C, strain BRE1, active compounds read low 0.988 | locus YDL101C, strain DUN1, active compounds read low 1.02 | locus YDL134C, strain PPH21, active compounds read low 0.987 | locus YDL185W, strain tfp1, active compounds read low 1.03 | locus YDL192W, strain arf1, active compounds read low 1.01 | locus YDR101C, strain arx1, active compounds read low 1.02 | locus YDR150W, strain NUM1, active compounds read low 1 | locus YDR162C, strain NBP2, active compounds read low 0.979 | locus YDR318W, strain mcm21, active compounds read low 1.01 | locus YDR388W, active compounds read low 1.01 | locus YDR502C, strain sam2, active compounds read low 0.999 | locus YEL061C, strain CIN8, active compounds read low 1 | locus YER110C, active compounds read low 1.02 | locus YER155C, strain BEM2, active compounds read low 1 | locus YER167W, strain BCK2, active compounds read low 1 | locus YGL078C, strain dbp3, active compounds read low 1.01 | locus YGL086W, strain mad1, active compounds read low 1 | locus YGL248W, strain PDE1, active compounds read low 1 | locus YGR135W, strain pre9, active compounds read low 1 | locus YGR252W, strain gcn5, active compounds read low 0.914 | locus YHR030C, strain SLT2, active compounds read low 1.01 | locus YHR079C, strain IRE1 (second series), active compounds read low 1.01 | locus YHR094C, strain hxt1, active compounds read low 1.01 | locus YHR129C, strain ARP1, active compounds read low 1 | locus YHR200W, strain rpn10, active compounds read low 1 | locus YIL066C, strain RNR3, active compounds read low 1 | locus YIL073C, strain SPO22, active compounds read low 1.02 | locus YIL125W, strain kgd1, active compounds read low 1.01 | locus YIR030C, strain dcg1, active compounds read low 1.01 | locus YJL095W, strain BCK1, active compounds read low 0.991 | locus YJL134W, strain LCB3, active compounds read low 1.01 | locus YJL168C, strain set2, active compounds read low 1.01 | locus YJL187C, strain SWE1 (second series), active compounds read low 0.999 | locus YJR043C, strain POL32, active compounds read low 0.978 | locus YJR075W, strain HOC1, active compounds read low 0.995 | locus YKL009W, strain mrt4, active compounds read low 1 | locus YKL068W, active compounds read low 1.01 | locus YKL085W, strain MDH1 (second series), active compounds read low 1 | locus YKL085W, strain MDH1, active compounds read low 1 | locus YKL190W, strain CNB1, active compounds read low 1 | locus YKR001C, strain vps1, active compounds read low 0.993 | locus YLR039C, strain RIC1, active compounds read low 1.01 | locus YLR058C, strain SHM2, active compounds read low 1.01 | locus YLR102C, strain apc9, active compounds read low 1.01 | locus YLR262C, strain YPT6, active compounds read low 1.03 | locus YLR268W, strain sec22, active compounds read low 1.01 | locus YLR330W, strain CHS5, active compounds read low 1.01 | locus YLR342W, strain FKS1 (second series), active compounds read low 0.954 | locus YLR371W, strain rom2, active compounds read low 1.02 | locus YLR418C, strain cdc73, active compounds read low 1.01 | locus YML016C, strain PPZ1, active compounds read low 1.01 | locus YML032C, strain rad52, active compounds read low 1.01 | locus YML124C, strain tub3, active compounds read low 1.02 | locus YMR078C, strain ctf18, active compounds read low 1.02 | locus YMR223W, strain ubp8, active compounds read low 1 | locus YMR263W, strain SAP30, active compounds read low 1.01 | locus YMR307W, strain GAS1, active compounds read low 0.854 | locus YNL067W, strain RPL9B, active compounds read low 1.02 | locus YNL153C, strain GIM3, active compounds read low 1 | locus YNL233W, strain BNI4, active compounds read low 0.99 | locus YNL250W, strain rad50, active compounds read low 1.01 | locus YNL271C, strain bni1, active compounds read low 0.998 | locus YNL298W, strain CLA4, active compounds read low 1.01 | locus YNL307C, strain MCK1, active compounds read low 1.01 | locus YNR052C, strain pop2, active compounds read low 1.01 | locus YOL012C, strain htz1 0.802 | locus YOL147C, strain pex11, active compounds read low 1.01 | locus YOR061W, strain CKA2, active compounds read low 1.01 | locus YOR069W, strain VPS5, active compounds read low 1.01 | locus YOR136W, strain idh2, active compounds read low 1.01 | locus YOR144C, strain elg1, active compounds read low 1.01 | locus YOR184W, strain ser1, active compounds read low 1.01 | locus YOR316C, strain cot1, active compounds read low 1.01 | locus YPR119W, strain clb2, active compounds read low 1.01 | locus YPR141C, strain kar3, active compounds read low 1.02 | locus YPR163C, strain tif3, active compounds read low 1.02 | locus YPR167C, strain met16, active compounds read low 1.01 | strain wtn01, active compounds read low 1
